# Env fusion inh = HIV envelope-mediated fusion inhibition; HeLa-JRFL Env/CEM21 cell fusion, luciferase; inhibition, % at 12.3 µM; actives 1.1% (n = 360,000); AID 651610;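 active = mean replicate inhibition score of at least 50 and every replicate individually at or above 50; inconclusive = only one of the two criteria met; inactive = mean below 50 and not all replicates reaching 50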;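 also: 0% = plate neutral controls and 100% = maraviroc near 300 nM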
# Wnt bcat act = activates Wnt/beta-catenin signaling in a reporter cell assay; activator, plate reader; actives 1.2% (n = 300,000); activation, % at 9.35 µM; AID 743398; in the data active = activation above about 30%, passing the limit was not always enough; inconclusive = no clear call, values can overlap the other calls;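 also: 0% = neutral control wells and 100% = positive control wells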
# miR122 inh = inhibitors of miR-122 in Huh7 cells. Huh7 miR-122 Renilla luciferase sensor, 48 h; neutral wells = 0, positive control = 100. activation (reporter increase), % at 12.5 µM. actives 0.3% (n = 340,000). AID 602342;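 active = mean replicate activation score at least 90 and every replicate individually at or above 90; inconclusive = only one of the two criteria met; inactive = neither criterion met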;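 also: higher luciferase means less miR-122 activity so hits act as miR-122 inhibitors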
# esBAF inh = SWI/SNF esBAF complex inhibition; mouse ES cells, Bmi1-luciferase knock-in reporter, 24 h; 100% = twice the neutral-well signal; reporter increase, % at 12.5 µM; actives 2% (n = 350,000); AID 602393; in the data active = activation above about 40%; inconclusive = no clear call, values can overlap the other calls;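 also: 0% = median of the plate's neutral control wells and 100% = double that signal; a rise in the Bmi1 reporter signal indicates esBAF inhibition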
# MITF TRPM1 HTS = increases MITF-driven TRPM1 promoter luciferase signal. SK-MEL-5 TRPM1-promoter luciferase, 24 h; % of positive control, neutral wells = 0. activation, % at 12.5 µM. actives 0.75% (n = 300,000);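 active = mean activation of at least 80% with every replicate also reaching 80%; inconclusive = mean reaches 80% but some replicate falls short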;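 also: 0% = neutral control wells and 100% = parthenolide positive control wells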
# * marks the source's active call; other numbers are inactive results; i = inactive; u = inconclusive; x = no result shown; [ ] = dose if it differs, or a comment. Hits are enriched below; roughly 3.4% of the tested compounds scored in any of these assays.
SMILES,Env fusion inh,Wnt bcat act,miR122 inh,esBAF inh,MITF TRPM1 HTS
CO[C@@H]1CC[C@H]2CCN(C)C(=O)CCCN(C)C(=O)c3cccc(C#N)c3OC[C@@H]1O2,19[16.7 µM],x,x,-4,x
Oc1ccc(/C=N/NC(=S)NC2CC3CCC2C3)cc1 (configuration not stated),-114,18,-26,47*,27
Cc1nnsc1C(=O)Nc1cc(Cl)ccc1Cl,-165,42*,0,7,x
Cc1ccc(N2C(=O)c3cccc4c([N+](=O)[O-])ccc(c34)C2=O)c2cccnc12,-204,41*,25,-18,-74
Cc1ccccc1CNS(=O)(=O)c1ccc2c(c1)C(C)(C)C(=O)N2C,-10,3,44,3,4
COc1cc(OC)c2c(-c3cccc(-c4ccc(N(C)C)cc4)c3)cc(=O)oc2c1,-164,-3,97*,-3,-54
COc1ccc(NC(=O)COc2cc(C)cc(C)c2)cc1S(=O)(=O)N1CCCCC1,61*,-6,9,7,-18
CC(=O)Nc1nc(=O)c2ccccc2s1,x,2,-5,6,-3
Cc1nc2cc(-c3ccccc3)nn2c(N)c1-c1ccccc1,-205,6,11,-7,33
C/C(=N\NC(=O)COc1ccccc1[N+](=O)[O-])c1cccs1,-19,35*,2,53*,64
CCCNC(=O)N(C)C[C@@H]1Oc2cc(C#Cc3ccccn3)ccc2S(=O)(=O)N([C@@H](C)CO)C[C@@H]1C,3[16.7 µM],x,9[16.7 µM],5,x
CC(C)NC(=O)Nc1ccc2c(c1)CC(=O)N([C@H](C)CO)C[C@H](C)[C@@H](CN(C)Cc1ccc(C(=O)Nc3ccccc3N)cc1)O2,-29[16.7 µM],x,15[16.7 µM],-6,x
CCN(CC)S(=O)(=O)c1ccc2c(c1)nc(-c1ccccn1)n2C,-12,17,x,60*,x
CO[C@H]1CN(C)C(=O)c2ccc(NC(C)=O)cc2OC[C@@H](C)N(C(=O)C2CCCCC2)C[C@H]1C,x,x,0[16.7 µM],0,x
CC(C)(C)Cc1nnc(NC(=O)CSc2ccccc2)s1,-44,17,8,72*,x
O=[N+]([O-])c1ccc(O)c(C(C#Cc2ccccc2)N2CCOCC2)c1 (configuration not stated),89*,29,x,x,5
Cc1cc(O)cc(O[C@H]2OC(CO)[C@H](O)[C@@H](O)[C@H]2O)c1 (some centres not stated),-9,-1,1,-6,-5
Cc1ccc(S(=O)(=O)Nc2cccc3c2O[C@H](CN(C)C(=O)NC2CCCCC2)[C@@H](C)CN([C@@H](C)CO)C3=O)cc1,-4[16.7 µM],x,14[16.7 µM],-2,x
Cc1ccc(S(=O)(=O)Nc2ccc3c(c2)C(=O)N([C@H](C)CO)C[C@H](C)[C@H](CN(C)C(=O)NC2CCCCC2)OCCCC[C@@H](C)O3)cc1,-35[16.7 µM],x,13[16.7 µM],4,x
N=c1c2c(-c3ccccc3)c(-c3ccccc3)n(Cc3ccco3)c2ncn1CCCN1CCOCC1,75*,-1,x,x,1
CCOc1ccc(CCNC(=O)COC(=O)c2cccc(N(C)C)c2)cc1OCC,-112,51*,5,54*,44
O=C(O)C[C@@H]1CC[C@H](NC(=O)c2ccncc2)[C@@H](CO)O1,-1[16.7 µM],x,1[16.7 µM],0,x
Cn1c(SCC#N)nnc1-c1ccc2c(c1)OCO2,-72,-3,-4,-3,x
C(=Cc1c[nH]c2ccccc12)c1nccc2ccccc12,-4,42*,30,-43,28
CC(C)(C)c1csc(NC(=O)c2ccc3nccnc3c2)n1,x,x,1,x,114*
SMILES,Env fusion inh,Wnt bcat act,miR122 inh,esBAF inh,MITF TRPM1 HTS
COc1ccccc1OCC(=O)Nc1ccc2c(c1)OCCO2,-49,4,0,45*,u
CCCC(=O)Nc1ccc2c(c1)OC[C@@H](C)N(Cc1cccc(F)c1)C[C@H](C)[C@H](OC)CN(C)C2=O,x,x,x,2,x
CNC(=O)NC(=O)C(C)OC(=O)c1ccc(Cl)c(S(=O)(=O)Nc2ccc(F)cc2)c1 (configuration not stated),0,-5,215*,4,-1
CCOC(=O)c1sc(=NC(=O)c2cc(OC)c(OC)c(OC)c2)n(C)c1C,x,x,x,-6,-2
CCNC(=O)[C@@H]1[C@@H](CO)[C@@H]2Cn3c(ccc(C4=CCCC4)c3=O)[C@@H]2N1C(=O)C1CC1,9[16.7 µM],x,x,-4,x
Cn1cc(-c2nnc(-c3ccccc3)o2)c2ccccc21,i,42*,4,-15,17
Cc1ccc(NC(=O)c2ccc3[nH]c(=O)c(=O)[nH]c3c2)nc1,5,5,3,14,13
O=C(C[C@H]1C[C@H]2c3cc(NC(=O)C4CCC4)ccc3O[C@H]2[C@H](CO)O1)NCc1ccc2c(c1)OCO2,81*[16.7 µM],x,4[16.7 µM],-2,x
C[C@H]1CN([C@@H](C)CO)C(=O)c2cccc(NC(=O)c3ccncc3)c2O[C@@H]1CN(C)Cc1ccc(C(F)(F)F)cc1,-2[16.7 µM],x,108*[16.7 µM],2,x
Cc1cc(C(=O)Nc2cccc3c2O[C@H](CN(C)Cc2ccc(C(F)(F)F)cc2)[C@@H](C)CN([C@H](C)CO)C3=O)n(C)n1,5[16.7 µM],x,276*[16.7 µM],-5,x
CCCSc1nnc(NC(=O)Nc2ccccc2OC)s1,-43,30,-4,47*,x
N/C(=N\OC(=O)c1cccnc1)c1ccccc1Cl,-26,9,-5,74*,17
COCC1CCCN(C(=O)c2ccc3oc(CCCc4ccccc4)nc3c2)C1 (configuration not stated),-10,1,-6,16,6
N/C(=N\OC(=O)c1ccccc1F)c1cccc([N+](=O)[O-])c1,-73,13,-1,u,x
CCN1C(=O)[C@H]2[C@@H](c3ccc(C)cc3)N3C(=O)N(c4ccccc4)C(=O)[C@@]3(CC)[C@H]2C1=O,6,6,1,14,21
COc1ccccc1NC(=O)Nc1ccc2c(c1)C(=O)N(C)C[C@@H](OC)[C@H](C)CN(C)[C@H](C)CO2,-7[16.7 µM],x,x,-7,x
Cc1cc2ncn(C(=O)N3CCCCCC3)c2cc1C,-17,5,3,49*,31
COc1cc(OC)c2c(-c3cccc(-c4cccc(C)c4)c3)cc(=O)oc2c1,24,-2,5,-7,-28
O=C(COC(=O)c1n[nH]c2ccccc12)NC(=O)NC1CCCC1,x,0,-1,-9,0
CC(C)C#Cc1ccc2c(c1)O[C@H](CN(C)CC1CCOCC1)[C@@H](C)CN([C@@H](C)CO)S2(=O)=O,14[16.7 µM],x,56[16.7 µM],6,x
C[C@@H]1CN([C@@H](C)CO)C(=O)c2cc(NC(=O)c3ccccc3)ccc2O[C@@H](C)CCCCO[C@H]1CN(C)C(=O)c1ccncc1,0[16.7 µM],x,3[16.7 µM],-6,x
O=C(Nc1ccc2c(c1)OCO2)c1ccccn1,-29,46*,7,23,58
COc1ccc(NC(=O)C2CCN(c3nc(C)cc(C)n3)CC2)cc1,-60,-9,-4,-3,x
O=C(Nc1ccc2c(c1)OCO2)c1cnccn1,-31,-2,x,x,44
O=C(CCNC(=O)c1ccco1)Nc1nc(-c2ccccc2)cs1,u,19,0,53*,x
O=C(Oc1ccc(-c2cnc3ccccc3n2)cc1)c1ccco1,i,69*,8,8,u
COc1ccccc1Oc1ccc(S(=O)(=O)NCc2ccccn2)cc1,76*,x,x,x,-8
